Laboratory results taken from PubChem BioAssay AID1159580 (chemical genetic matrix, 2015).
Where “and” joins values, the source holds several entries; their conditions need not be identical. Identical values can stand only once. Out of some 5,500 compounds screened, about 2,000 (36%) were called active. Not shown: some 18% with an inconclusive outcome. Rule as the data show it: active = normalized growth mostly below about 0.91 (no sharp cut-off); inconclusive = no clear call, values can overlap the other calls; inactive = mostly above about 0.92. This is one part of the list.

Test: chemical genetic growth profiling, strain panel (AID 1159580);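 also: tested at 20 µM; growth read once vehicle control cultures reached saturation at 30 °C; 1 = growth at the plate median or of vehicle wells; lower values mean less growth of the strain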
Details: growth OD

Measured: normalized growth

O=C(CCCN1CCC2(CC1)C(=O)NCN2c1ccccc1)c1ccc(F)cc1
inactive: S. cerevisiae deletion strains, locus YKL009W, strain mrt4, active compounds read low 0.977 | S. cerevisiae deletion strains, locus YKL068W, active compounds read low 0.99 | S. cerevisiae deletion strains, locus YKL085W, strain MDH1 (second series), active compounds read low 0.986 | S. cerevisiae deletion strains, locus YKL085W, strain MDH1, active compounds read low 0.986 | S. cerevisiae deletion strains, locus YKL160W, strain elf1, active compounds read low 0.946 | S. cerevisiae deletion strains, locus YKL190W, strain CNB1, active compounds read low 0.99 | S. cerevisiae deletion strains, locus YKR001C, strain vps1, active compounds read low 0.999 | S. cerevisiae deletion strains, locus YKR026C, strain gcn3, active compounds read low 0.985 | S. cerevisiae deletion strains, locus YKR091W, strain srl3, active compounds read low 0.97 | S. cerevisiae deletion strains, locus YLL001W, strain dnm1, active compounds read low 1.01 | S. cerevisiae deletion strains, locus YLL026W, active compounds read low 0.978 | S. cerevisiae deletion strains, locus YLL041C, strain sdh2, active compounds read low 0.988 | S. cerevisiae deletion strains, locus YLR027C, strain aat2, active compounds read low 0.99 | S. cerevisiae deletion strains, locus YLR039C, strain RIC1, active compounds read low 0.995 | S. cerevisiae deletion strains, locus YLR058C, strain SHM2, active compounds read low 0.975 | S. cerevisiae deletion strains, locus YLR102C, strain apc9, active compounds read low 0.995 | S. cerevisiae deletion strains, locus YLR113W, strain HOG1, active compounds read low 1.01 | S. cerevisiae deletion strains, locus YLR221C, strain rsa3, active compounds read low 1.02 | S. cerevisiae deletion strains, locus YLR258W, strain gsy2, active compounds read low 0.986 | S. cerevisiae deletion strains, locus YLR262C, strain YPT6 (second series), active compounds read low 0.995 | S. cerevisiae deletion strains, locus YLR262C, strain YPT6, active compounds read low 0.955 | S. cerevisiae deletion strains, locus YLR268W, strain sec22, active compounds read low 0.93 | S. cerevisiae deletion strains, locus YLR320W, strain mms22, active compounds read low 0.993 | S. cerevisiae deletion strains, locus YLR330W, strain CHS5, active compounds read low 1 | S. cerevisiae deletion strains, locus YLR342W, strain FKS1 (second series), active compounds read low 1.04 | S. cerevisiae deletion strains, locus YLR342W, strain FKS1, active compounds read low 0.972 | S. cerevisiae deletion strains, locus YLR357W, strain rsc2, active compounds read low 0.953 | S. cerevisiae deletion strains, locus YLR370C, strain arc18, active compounds read low 0.98 | S. cerevisiae deletion strains, locus YLR371W, strain rom2, active compounds read low 0.991 | S. cerevisiae deletion strains, locus YLR384C, strain iki3, active compounds read low 0.982 | S. cerevisiae deletion strains, locus YLR418C, strain cdc73, active compounds read low 0.976 | S. cerevisiae deletion strains, locus YML016C, strain PPZ1, active compounds read low 0.995 | S. cerevisiae deletion strains, locus YML032C, strain rad52, active compounds read low 0.991 | S. cerevisiae deletion strains, locus YML120C, strain ndi1, active compounds read low 0.984 | S. cerevisiae deletion strains, locus YML124C, strain tub3, active compounds read low 0.989 | S. cerevisiae deletion strains, locus YMR058W, strain fet3, active compounds read low 0.987 | S. cerevisiae deletion strains, locus YMR078C, strain ctf18, active compounds read low 0.985 | S. cerevisiae deletion strains, locus YMR125W, strain sto1, active compounds read low 1 | S. cerevisiae deletion strains, locus YMR129W, active compounds read low 0.965 | S. cerevisiae deletion strains, locus YMR205C, strain PFK2, active compounds read low 1.05 | S. cerevisiae deletion strains, locus YMR223W, strain ubp8, active compounds read low 0.992 | S. cerevisiae deletion strains, locus YMR231W, strain pep5, active compounds read low 0.988 | S. cerevisiae deletion strains, locus YMR307W, strain GAS1, active compounds read low 1.08 and 1.02 | S. cerevisiae deletion strains, locus YNL067W, strain RPL9B, active compounds read low 0.985 | S. cerevisiae deletion strains, locus YNL071W, strain lat1, active compounds read low 0.995 | S. cerevisiae deletion strains, locus YNL128W, strain TEP1, active compounds read low 0.989 | S. cerevisiae deletion strains, locus YNL153C, strain GIM3, active compounds read low 0.969 | S. cerevisiae deletion strains, locus YNL175C, strain NOP13, active compounds read low 1.01 | S. cerevisiae deletion strains, locus YNL183C, strain NPR1, active compounds read low 0.934 | S. cerevisiae deletion strains, locus YNL197C, strain WHI3, active compounds read low 1.01 | S. cerevisiae deletion strains, locus YNL209W, strain ssb2, active compounds read low 0.998 | S. cerevisiae deletion strains, locus YNL224C, strain SQS1, active compounds read low 1.01 | S. cerevisiae deletion strains, locus YNL233W, strain BNI4, active compounds read low 0.994 | S. cerevisiae deletion strains, locus YNL248C, strain rpa49, active compounds read low 0.928 | S. cerevisiae deletion strains, locus YNL250W, strain rad50, active compounds read low 0.972 | S. cerevisiae deletion strains, locus YNL271C, strain bni1, active compounds read low 1 | S. cerevisiae deletion strains, locus YNL298W, strain CLA4, active compounds read low 0.999 | S. cerevisiae deletion strains, locus YNL307C, strain MCK1, active compounds read low 0.989 | S. cerevisiae deletion strains, locus YNL322C, strain KRE1 (second series), active compounds read low 0.968 | S. cerevisiae deletion strains, locus YNL322C, strain KRE1, active compounds read low 0.999 | S. cerevisiae deletion strains, locus YNR049C, strain mso1, active compounds read low 0.955 | S. cerevisiae deletion strains, locus YNR052C, strain pop2, active compounds read low 0.999 | S. cerevisiae deletion strains, locus YOL006C, strain TOP1, active compounds read low 0.903 | S. cerevisiae deletion strains, locus YOL012C, strain htz1 1.37 | S. cerevisiae deletion strains, locus YOL147C, strain pex11, active compounds read low 0.999 | S. cerevisiae deletion strains, locus YOR001W, strain rrp6, active compounds read low 0.984 | S. cerevisiae deletion strains, locus YOR061W, strain CKA2, active compounds read low 0.964 | S. cerevisiae deletion strains, locus YOR069W, strain VPS5, active compounds read low 0.999 | S. cerevisiae deletion strains, locus YOR070C, strain gyp1, active compounds read low 0.986 | S. cerevisiae deletion strains, locus YOR080W, strain dia2, active compounds read low 0.96 | S. cerevisiae deletion strains, locus YOR083W, strain WHI5 (second series), active compounds read low 1.03 | S. cerevisiae deletion strains, locus YOR106W, strain vam3, active compounds read low 0.959 | S. cerevisiae deletion strains, locus YOR136W, strain idh2, active compounds read low 0.98 | S. cerevisiae deletion strains, locus YOR144C, strain elg1, active compounds read low 0.994 | S. cerevisiae deletion strains, locus YOR184W, strain ser1, active compounds read low 0.983 | S. cerevisiae deletion strains, locus YOR231W, strain MKK1, active compounds read low 1 | S. cerevisiae deletion strains, locus YOR265W, strain rbl2, active compounds read low 0.956 | S. cerevisiae deletion strains, locus YOR270C, strain vph1, active compounds read low 0.972 | S. cerevisiae deletion strains, locus YOR290C, strain snf2, active compounds read low 0.944 | S. cerevisiae deletion strains, locus YOR316C, strain cot1, active compounds read low 0.986 | S. cerevisiae deletion strains, locus YPL051W, strain arl3, active compounds read low 0.974 | S. cerevisiae deletion strains, locus YPL055C, strain LGE1, active compounds read low 0.909 and 0.983 | S. cerevisiae deletion strains, locus YPL078C, strain atp4, active compounds read low 0.964 | S. cerevisiae deletion strains, locus YPL106C, strain sse1, active compounds read low 0.965 | S. cerevisiae deletion strains, locus YPL240C, strain hsp82, active compounds read low 0.99 | S. cerevisiae deletion strains, locus YPL241C, strain CIN2, active compounds read low 1.01 | S. cerevisiae deletion strains, locus YPL256C, strain CLN2, active compounds read low 1.02 | S. cerevisiae deletion strains, locus YPR119W, strain clb2, active compounds read low 0.987 | S. cerevisiae deletion strains, locus YPR141C, strain kar3, active compounds read low 1 | S. cerevisiae deletion strains, locus YPR163C, strain tif3, active compounds read low 1 | S. cerevisiae deletion strains, locus YPR167C, strain met16, active compounds read low 0.999 | S. cerevisiae deletion strains, strain wtn01, active compounds read low 0.987 | S. cerevisiae strains, strain wild type, active compounds read low 0.99
active: S. cerevisiae deletion strains, locus YOR083W, strain WHI5, active compounds read low 0.879
